Calls of active or inactive are those of the source. How the source made its calls: active means hit-call score of the fitted dose curve at least 0.9, where 1 is the maximum; inactive means score below 0.9.

Read-out in this assay: ABC Transporter (ABCB1), ABCB1 (gene 5243)
Briefly: LTEA_HepaRG_ABCB1: Life Technologies and Expression Analysis (LTEA) Assay for ABC Transporter (ABCB1) using HepaRG (AID 2283460). The note with it: mRNA level, 48 h; actives raise or lower the signal. On the procedure: LTEA_HepaRG is a cell based, multiplexed-readout assay that uses HepaRG, a human liver cell line, with measurements taken at 48 hours after chemical dosing on a 96-well plate.LTEA_HepaRG_ABCB1 is one of 102 assay component(s) measured in the LTEA HepaRG cell culture assay. It is a marker of Steatosis/NR mediated transport.Data from the assay component LTEA_HepaRG_ABCB1 was analyzed into 1 endpoint. This assay endpoint, LTEA_HepaRG_ABCB1, was analyzed with bidirectional fitting relative to DMSO as the negative control and baseline of activity. Using a type of inducible reporter, measures of mRNA induction for gain or loss-of-signal activity can be used to understand regulation of transcription factor activity. To generalize the intended target to other relatable targets, this assay endpoint is annotated to the transporter intended target family, where the subfamily is ABC transporter.
A total of 1060 chemcials from the ToxCast library were tested in eight-point concentration-response experiments. Cell culture and cytotoxicity assays were conducted at Thermo Fisher Scientific's Custom Services facility (Madison, WI). A single lot of human HepaRG cells (Thermo Fisher Scientific, Frederick, MD) was used for the cell culture experiments. 96-well format collagen type I coated plates of human HepaRG cells were prepared using established methods. Briefly, cryopreserved HepaRG cells were thawed, plated at a density of approximately 100,000 cells/well in HepaRG Thaw, Plate, and General Purpose media (HPRG770, Thermo Fisher Scientific), and incubated for 48 hours. 0.5% DMSO was selected as vehicle control to balance the requisite need of DMSO in HepaRG cultures to maintain differentiation (for example, baseline metabolism, proportions of hepatocytes vs. cholangiocytes), while enabling further hepatic receptor pathway activation (for example, PXR and CAR) in response to chemical exposure. 48 hours after plating, the culture medium was replaced with HepaRG Serum-Free Incudtion Media. Cells were exposed to each test chemical in duplicate and maintained in CO2 incubators for another 48 hours. Chemical plates were thawed to room temperature and 200x concentrations of treatment groups were prepared. 8-point conentration-reponse curves were made with the highest exposure at 100 uM, followed by half-log dilutions, all in 0.5% DMSO. Each test plate contained variouse controls, induction positive controls (1mM phenobarbital), cytotoxicity positive controls ([…] aflatoxin B1), vehicle controls (0.5% DMSO), and total lysis controls (0.5% DMSO). Cell morphology images were taken using an Essen IncuCyte FLR automated microscope, with six 96-well plates imaged in about 24 minutes. Images were captured and exported and JPEG files. Spent culture media was transfered to black-well plates for the LDH assay, and remaining media was sorted at -80 C for later use. Cells were treated with RLT buffer and frozen until shipped for gene expression analysis. Total RNA was isolated from the cell suspension in 75 uL of Buffer RLT (Qiagen, Germantown, MD 20874) by Quintiles/Expression Analysis (Durham, NC) using a custom isolation procedure. Total RNA from each plate well was transferred to a preamplification plate. Fluidigm's 96.96 Dynamic ArrayTM (Fluidigm, Amsterdam, the Netherlands) technology was used for gene expression analyses by quantitative reverse transcription polymerase chain reaction (qRT-PCR, performed by Quintiles/Expression Analysis, Durham, NC)89. Standard TaqManTM Assays (Applied Biosystems/ThermoFisher Scientific, Foster City, CA) were used to assess the expression of 93 genes selected based on their selectivity and sensitivity to important hepatic receptors known to be modulated by environmental chemicals; importance in human hepatocyte functionality; and hepatotoxicity. […]
Regarding `COCc1cnc(C2=NC(C)(C(C)C)C(=O)N2)c(C(=O)O)c1` (stereo not given), the molecule was called inactive. On the same count and under the same terms, the entry for `COc1ccc(-c2ccccc2)cc1NNC(=O)OC(C)C` is “inactive”; for `O=c1n(Cl)c(=O)n(Cl)c(=O)n1Cl` it is “inactive”.

For the molecule `Cc1ccc(N=CN(C)C=Nc2ccc(C)cc2C)c(C)c1`, the molecule was called inactive. The same measure, in the same setting: to `Nc1c(Cl)c(Cl)nc(C(=O)O)c1Cl` belongs “inactive”; to `COC(=O)NS(=O)(=O)c1ccc(N)cc1`, “inactive”. Same read-out and setting: to `COP(=S)(OC)Oc1ccc([N+](=O)[O-])c(C)c1` belongs “inactive”; to `O=C(Nc1ccccc1-c1ccc(Cl)cc1)c1cccnc1Cl`, “inactive”; to `Cc1cc(C)nc(Nc2ccccc2)n1`, “inactive”. The same measure, in the same setting: the entry for `CCOC(=O)C(C)OC(=O)c1cc(Oc2ccc(C(F)(F)F)cc2Cl)ccc1[N+](=O)[O-]` (stereo not given) is “inactive”. In general, AC50 refers to the midpoint of the concentration-response curve, whichever way the signal moves. For `CC(C)(C)C(=O)C(Oc1ccc(Cl)cc1)n1cncn1` (stereo not given), the AC50 was 7.7 µM (active).

As to `O=P(O)(O)CCCl`, the outcome was inactive. Consider `OC(c1ccc(Cl)cc1)(c1ccc(Cl)cc1)C(Cl)(Cl)Cl`, for which the outcome was inactive. Regarding `Nc1c(Cl)c(F)nc(OCC(=O)O)c1Cl`, the outcome was inactive. As for `CO/N=C(/C1=NOCCO1)c1ccccc1Oc1ncnc(Oc2ccccc2Cl)c1F`, the result was inactive.

In the case of `COC(=O)N(C(=O)N1CO[C@@]2(C(=O)OC)Cc3cc(Cl)ccc3C2=N1)c1ccc(OC(F)(F)F)cc1`, the molecule was called inactive. Take `CCC(C)n1c(=O)[nH]c(C)c(Br)c1=O` (stereo not given): the molecule was classed as inactive.

Consider `CCOc1nc(F)cc2nc(S(=O)(=O)Nc3c(Cl)cccc3Cl)nn12`, for which the outcome was inactive. The same measure, in the same setting: the entry for `CC(C)N1C(=O)c2ccccc2NS1(=O)=O` is “inactive”; for `Nc1cnn(-c2ccccc2)c(=O)c1Cl` it is “inactive”. Same read-out and setting: the entry for `COCC(=O)N(c1c(C)cccc1C)C(C)C(=O)OC` (stereo not given) is “inactive”.

In the case of `CC(C)Oc1cccc(NC(=O)c2ccccc2C(F)(F)F)c1`, the AC50 is 50 µM (active). With `CC1(C)C(C(=O)OC(C#N)c2cccc(Oc3ccccc3)c2)C1(C)C` (stereo not given), the call was inactive. Turning to `COP(=O)(OC)O/C(C)=C/C(=O)N(C)C`, the molecule was classed as inactive. `CC1(C)CCC(=Cc2ccc(Cl)cc2)C1(O)Cn1cncn1` (stereo not given): the AC50 was 4.18 µM (active).

Take `Cc1nc(N(C)C)nc(OC(=O)N(C)C)c1C`: the AC50 was 9.92 µM (active). Consider `Clc1nc(Cl)nc(Nc2ccccc2Cl)n1`, for which the molecule was called inactive. Take `CS(=O)(=O)c1cc(C(F)(F)F)ccc1C(=O)c1cnoc1C1CC1`: the molecule was classed as inactive. The same measure, in the same setting: to `C=C(C)CN(CC)c1c([N+](=O)[O-])cc(C(F)(F)F)cc1[N+](=O)[O-]` belongs “inactive”. On the same count and under the same terms, to `COc1cc(Cl)c(OC)cc1Cl` belongs “inactive”.

Turning to `CCCCOCN(C(=O)CCl)c1c(CC)cccc1CC`, the AC50 was 83.7 µM (active).

`COC(=O)c1c(C(F)F)nc(C(F)(F)F)c(C2=NCCS2)c1CC(C)C`: the outcome was inactive. Still for that read-out and setting: to `N#CN=C1SCCN1Cc1ccc(Cl)nc1` belongs “inactive”. As to `CC1(C)C(C=C(Cl)Cl)C1C(=O)OC(C#N)c1cccc(Oc2ccccc2)c1` (stereo not given), the AC50 was 50 µM (active). With `CS(=O)(=O)c1ccc(C(=O)C2C(=O)CCCC2=O)c([N+](=O)[O-])c1`, the call was inactive.

For `CCSC(=O)N1CCCCCC1`, the call was inactive. `CCNP(=S)(OC)O/C(C)=C/C(=O)OC(C)C` (stereo not given): the AC50 was 13 µM (active).

Turning to `CNC(=O)Oc1cccc2ccccc12`, the result was inactive.

As for `COP(=S)(OC)SCn1nnc2ccccc2c1=O`, the outcome was inactive. For `O=C(O)c1c(Cl)ccc2cc(Cl)cnc12`, the outcome was inactive.

These data come from PubChem BioAssay (EPA / NIEHS).
